ChEMBL document CHEMBL1201862, “PubChem BioAssay data set” (2004)
Among all 400,000 compounds or so, about 2,100 (0.53%) were called active. Another 14% or so got no clear call; they are omitted. How the calls were made is not given here. Shown is part of a subset that was picked to be rich in actives.

target: Ataxin-2 (Homo sapiens) (UniProt Q99700); assay: qHTS for Inhibitors of ATXN expression.; assay type: functional
Sequence (Q99700 whole entry): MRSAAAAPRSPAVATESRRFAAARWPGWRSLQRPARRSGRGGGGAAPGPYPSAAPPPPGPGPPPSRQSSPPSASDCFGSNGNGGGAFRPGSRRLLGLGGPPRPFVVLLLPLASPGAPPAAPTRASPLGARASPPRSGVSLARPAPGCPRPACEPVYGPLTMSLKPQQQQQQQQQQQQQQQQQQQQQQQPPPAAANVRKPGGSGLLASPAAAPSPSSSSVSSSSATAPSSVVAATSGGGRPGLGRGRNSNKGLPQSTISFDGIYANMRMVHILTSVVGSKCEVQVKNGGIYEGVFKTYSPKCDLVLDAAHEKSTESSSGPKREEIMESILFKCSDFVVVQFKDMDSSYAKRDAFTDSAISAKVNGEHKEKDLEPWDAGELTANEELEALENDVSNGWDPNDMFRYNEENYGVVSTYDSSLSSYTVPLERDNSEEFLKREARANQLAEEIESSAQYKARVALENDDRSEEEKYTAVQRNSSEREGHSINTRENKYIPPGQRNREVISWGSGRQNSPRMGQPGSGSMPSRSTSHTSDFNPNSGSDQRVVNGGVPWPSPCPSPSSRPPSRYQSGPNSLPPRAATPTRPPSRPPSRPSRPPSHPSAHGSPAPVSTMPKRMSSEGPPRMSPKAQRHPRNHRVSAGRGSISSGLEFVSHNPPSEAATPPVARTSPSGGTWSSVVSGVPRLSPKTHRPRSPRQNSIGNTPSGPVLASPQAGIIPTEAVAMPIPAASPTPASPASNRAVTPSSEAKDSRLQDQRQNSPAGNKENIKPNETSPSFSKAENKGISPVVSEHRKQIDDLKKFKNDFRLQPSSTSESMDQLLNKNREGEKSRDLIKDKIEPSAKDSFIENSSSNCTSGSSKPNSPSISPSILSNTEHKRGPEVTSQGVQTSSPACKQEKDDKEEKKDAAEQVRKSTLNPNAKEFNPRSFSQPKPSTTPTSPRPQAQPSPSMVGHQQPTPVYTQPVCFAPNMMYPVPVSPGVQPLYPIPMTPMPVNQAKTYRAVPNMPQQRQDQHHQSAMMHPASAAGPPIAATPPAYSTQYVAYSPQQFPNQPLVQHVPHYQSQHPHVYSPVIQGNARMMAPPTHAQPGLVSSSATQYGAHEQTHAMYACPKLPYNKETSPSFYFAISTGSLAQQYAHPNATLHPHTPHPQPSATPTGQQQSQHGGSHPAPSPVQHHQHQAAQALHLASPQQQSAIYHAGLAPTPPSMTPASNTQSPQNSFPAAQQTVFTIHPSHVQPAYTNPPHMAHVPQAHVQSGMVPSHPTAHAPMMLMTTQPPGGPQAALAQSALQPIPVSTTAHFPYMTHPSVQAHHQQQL

SMILES | Potency
Cc1ccc(S(=O)(=O)Nc2nc3n(n2)C(c2ccccc2Cl)C=C(c2ccccc2)N3)cc1 (stereo unspecified) | inactive
Nc1ccc2c(c1)C/C(=C/c1ccco1)C2=O | inactive
N#Cc1cc2cc3ccccc3nc2n2c(=O)c3ccccc3nc12 | inactive
c1ccc(Nc2scc(-c3ccccc3)[n+]2Cc2ccco2)cc1 | inactive
CCN(CC)c1ccc(S(=O)(=O)N(CC)CC)cc1NC(=O)c1cccnc1 | inactive
CC(C)CCN1C(=O)c2cccc3c(N)ccc(c23)C1=O | inactive
Cc1ccc2[nH]c(CSc3nc(C)cc(C)c3C#N)nc2c1 | inactive
Cc1onc(-c2ccccc2Cl)c1C(=O)Nc1cc(=O)n(C)c(=O)n1C | inactive
CC(C)Cn1c(N)c(C(=O)COC(=O)c2cccnc2Cl)c(=O)n(C)c1=O | inactive
Fc1ccccc1N1CC(c2ccccc2)C(c2cccs2)=N1 (stereo unspecified) | inactive
CN1/C(=C/C=C/c2n(C)c3cc([N+](=O)[O-])c([N+](=O)[O-])cc3[n+]2C)C(C)(C)c2ccccc21 | 7.94 µM (active)
CCOC(=O)c1sc2ncnc(N3CCN(C)CC3)c2c1C | inactive
COc1cccc(N2CCc3c(C)nc4ccc(Cl)cc4c32)c1 | inactive
Cc1ccc(C2(c3ccc(C)cc3)NC(=O)N(CC(=O)NCCCN3CCCC3=O)C2=O)cc1 | inactive
C[C@H]1CN([C@@H](C)CO)C(=O)c2cccc(NC(=O)Nc3ccc(C(F)(F)F)cc3)c2O[C@@H]1CN(C)S(=O)(=O)c1ccc(Cl)cc1 | 25.1 µM (active)
CCOc1cc(/C=N/Nc2nc(-c3cccc(S(=O)(=O)N4CCCC4)c3)cs2)ccc1O | 25.1 µM (active)
CCCn1c(N)c(C(=O)CSc2nc3ccccc3s2)c(=O)[nH]c1=O | inactive
CCCc1cnc(Nc2nc(C(N)Cc3ccc(C(F)(F)F)cc3)cs2)nc1 (stereo unspecified) | 22.4 µM (active)
C=CCOc1ccccc1CN(C(=O)CCl)c1ccc2c(c1)OCO2 | 39.8 µM (active)
CCOc1ccc(C(=O)C2CCN(C(=O)c3ccc([N+](=O)[O-])cc3)CC2)cc1 | inactive
COc1ccc(CCn2c(=S)[nH]c3ccc(N4CCOCC4)cc3c2=O)cc1OC | inactive
Cc1cccc(N2CCN(C(S)=Nc3ccc4nc(N5CCN(C)CC5)cc(C)c4c3)CC2C)c1 (stereo unspecified) | 39.8 µM (active)
CC(O)CNC12CC3CC(CC(C3)C1)C2 (stereo unspecified) | inactive
COC(=O)/C=C1/SC(NNC(=O)c2ccc(Cl)cc2Cl)=NC1=O | inactive
CCc1ccc(S(=O)(=O)Nc2ccc(-c3nc4cccnc4s3)cc2)s1 | inactive
COc1ccc2nc(C)cc(SCC(=O)N/N=C/c3cccc4ccccc34)c2c1 | 22.4 µM (active)

SMILES | Potency
O=C(O)c1ccc(C=C(c2nc3ccccc3s2)c2nc3ccccc3s2)cc1 | inactive
CCOC(=O)c1cc2c(=O)n3ccccc3nc2n(CCOC)/c1=N\C(=O)C(C)(C)C | inactive
COc1cccc(N2C(=O)C3CCCN3C2=S)c1 (stereo unspecified) | inactive
COCCCNC(=O)/C(C#N)=C/c1c(N2CCN(c3ccccc3)CC2)nc2ccccn2c1=O | inactive
COC(=O)C1C2CC3c4[nH]c5cc(OC)ccc5c4CCN3CC2CC(OC2CCCCO2)C1OC (stereo unspecified) | inactive
CCOC(=O)C1CCCN(CCC(=O)Nc2cc(C)ccc2C)C1 (stereo unspecified) | inactive
Clc1ccc(N2N=C(c3cccs3)CC2c2ccco2)cc1 (stereo unspecified) | inactive
Cc1ccc(C2CC(=O)Nc3cc4c(cc32)OCCO4)cc1 (stereo unspecified) | inactive
COc1ccc(-n2c3nc4ccccc4nc3c3c(=N)oc(C)nc32)cc1 | inactive
CN1CCN(C(=O)CCN2C(=O)/C(=C\c3ccc(F)cc3)SC2=S)CC1 | 39.8 µM (active)
CCn1c(=N)c(C(=O)NC)cc2c(=O)n3cccc(C)c3nc21 | inactive
O=C(/C(=C/c1ccc(Cl)cc1)c1nc2ccccc2[nH]1)c1ccccc1 | 39.8 µM (active)
C[C@H]1CN([C@@H](C)CO)C(=O)Cc2cc(NC(=O)CCC(F)(F)F)ccc2O[C@H]1CN(C)Cc1ccc(C(F)(F)F)cc1 | 39.8 µM (active)
CCCCCn1cc[n+](-c2nc3ccccc3nc2[N-]S(=O)(=O)c2ccccc2)c1 | inactive
CCCCNC(=O)CN1C(=O)c2cccc(N)c2C1=O | inactive
O=C(CN1C(=O)NC2(CCCC2)C1=O)Nc1nc(-c2ccccc2)cs1 | inactive
CC1CN(Cc2cc(=O)oc3cc(O)c(Cl)cc23)CC(C)O1 (stereo unspecified) | inactive
CCOC(=O)C1=C(C)NC(=O)NC1c1ccc(N2CCC(c3ccccc3)=N2)cc1 (stereo unspecified) | inactive
Cn1cc(C(=O)CCl)c2ccccc21 | 35.5 µM (active)
O=C(NN=C(S)Nc1ccccc1)c1ccc(O)cc1 | inactive
CCCCN1C(=O)c2cccc3cc(O)cc(c23)C1=O | inactive
CCN(CC)S(=O)(=O)c1cc(OC)ccc1N=Nc1ccc(O)c2ncccc12 | 10 µM (active)
CCc1ccc(/C=C(/C#N)c2nc(-c3ccc(C)cc3)cs2)cc1 | inactive
O=C(C=P(c1ccccc1)(c1ccccc1)c1ccccc1)c1ccccc1-c1ccccc1C(=O)C=P(c1ccccc1)(c1ccccc1)c1ccccc1 | 20 µM (active)
O=C(O)CC1SC(N/N=C/C2CC=CCC2)=NC1=O (stereo unspecified) | inactive
